Results on 26 molecules are retold here after PubChem BioAssay AID743314 (Broad Institute, 2014).

The structures appear in SMILES notation. Potency and affinity values are given separately. Inconclusive results are not listed. Entries that show only a call come without a potency. Activity calls are given as the source filed them.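 Rule for the calls: active = fitted half-maximal concentration no higher than twice the top tested dose, in every repeat run; inconclusive = repeat runs disagree, poor fit, or flat partial inhibition; inactive = the rest.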

For this experiment, the target named is Endoplasmic reticulum aminopeptidase 1 (Homo sapiens) (UniProt Q9NZ08). The experiment is described as follows: inhibition of human ERAP1 enzyme activity – biochemical, cherry-pick, set 2, plate reader, dose response (AID 743314). Conditions: Recombinant ERAP1, Leu-AMC fluorescence, 60 min; series mostly up to 11 µM.
Endoplasmic reticulum aminopeptidase 1 (Homo sapiens), sequence (Q9NZ08 whole entry, looked up): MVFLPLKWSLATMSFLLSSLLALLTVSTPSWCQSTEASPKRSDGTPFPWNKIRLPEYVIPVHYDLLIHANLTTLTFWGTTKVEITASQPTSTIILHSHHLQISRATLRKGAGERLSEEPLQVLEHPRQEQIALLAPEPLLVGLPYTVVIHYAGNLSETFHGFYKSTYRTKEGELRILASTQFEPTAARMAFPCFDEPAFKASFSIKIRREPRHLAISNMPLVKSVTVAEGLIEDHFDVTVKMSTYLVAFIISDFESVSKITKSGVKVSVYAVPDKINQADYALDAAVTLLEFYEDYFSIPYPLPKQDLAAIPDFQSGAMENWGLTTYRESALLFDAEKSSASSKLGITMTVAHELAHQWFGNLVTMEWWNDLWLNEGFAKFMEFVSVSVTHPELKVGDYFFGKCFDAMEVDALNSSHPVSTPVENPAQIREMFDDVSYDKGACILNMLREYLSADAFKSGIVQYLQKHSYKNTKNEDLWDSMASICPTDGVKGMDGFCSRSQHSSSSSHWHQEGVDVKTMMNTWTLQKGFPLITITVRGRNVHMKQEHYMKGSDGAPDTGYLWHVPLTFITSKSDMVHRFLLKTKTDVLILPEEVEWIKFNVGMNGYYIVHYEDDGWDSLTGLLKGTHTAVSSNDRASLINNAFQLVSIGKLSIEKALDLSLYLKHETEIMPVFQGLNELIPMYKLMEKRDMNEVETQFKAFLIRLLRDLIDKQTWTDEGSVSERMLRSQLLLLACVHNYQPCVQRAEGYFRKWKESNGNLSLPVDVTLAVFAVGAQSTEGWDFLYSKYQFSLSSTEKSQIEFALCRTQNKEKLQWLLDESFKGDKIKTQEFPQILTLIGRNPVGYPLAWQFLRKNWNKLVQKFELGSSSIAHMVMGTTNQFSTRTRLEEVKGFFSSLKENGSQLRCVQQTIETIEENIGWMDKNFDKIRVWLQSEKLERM
With `CCCN1[C@@H]2c3ccc(-c4cccnc4)c(=O)n3C[C@H]1[C@H](CO)[C@H]2C(=O)NCCc1cn(C)cn1`, the outcome was inactive.

In the case of `COc1cccc(CN(C)Cc2cc(=O)oc3cc(O)c(Cl)cc23)c1`, the result was inactive.

Turning to `Cc1ccc(S(=O)(=O)c2cc3ccc(O)cc3oc2=O)cc1C`, the result was inactive.

With `O=C(C[C@H]1CC[C@H](NC(=O)C2CCOCC2)[C@H](CO)O1)NCc1ccncc1`, the result was inactive.

On to `CCN1CCN(CCCNC(=O)c2cc3c(s2)-c2ccccc2OC3)CC1`, for which the result was inactive.

Regarding `COc1ccc(CN(C)C[C@H]2Oc3c(NC(=O)NC4CCCCC4)cccc3C(=O)N([C@@H](C)CO)C[C@@H]2C)cc1`, the outcome was inactive.

As to `CC(=O)N1CC[C@@H]2[C@@H](CO)N(C)c3ccc(-c4ccc(C#N)cc4)cc3[C@@H]21`, the outcome was inactive.

Regarding `O=C(CC1CC1)N1[C@H](CO)[C@@H](c2ccccc2)C12CN(Cc1cc(F)ccc1F)C2`, the result was inactive.

On to `Cn1c(CCC(=O)Nc2cc(S(C)(=O)=O)ccc2Cl)nc2cc(S(=O)(=O)N3CCOCC3)ccc21`, for which the outcome was inactive.

`C[C@H](NC(=O)C[C@H]1CC[C@H]2[C@@H](COC[C@H](O)CN2C(=O)Nc2ccccc2)O1)c1ccccc1`: the result was inactive.

Regarding `CCOCc1c(C(=O)Nc2ccc(OC)nc2)oc2ccccc12`, the outcome was inactive.

In the case of `C[C@@H]1CN([C@H](C)CO)C(=O)c2cc(NC(=O)CCN3CCOCC3)ccc2O[C@@H]1CN(C)S(=O)(=O)c1ccccc1`, the result was inactive.

As for `CC(C)NC(=O)N[C@@H]1CC[C@@H](CCNS(=O)(=O)c2ccc(Cl)cc2)O[C@@H]1CO`, the result was inactive.

For `N=c1c(S(=O)(=O)c2ccccc2)cc2c(=O)n3ccccc3nc2n1CCCN1CCOCC1`, the outcome was inactive.

As to `Cc1noc(C)c1NC(=O)N(C)C[C@H]1Oc2c(NC(=O)Nc3ccc(F)cc3)cccc2C(=O)N([C@H](C)CO)C[C@@H]1C`, the result was inactive.

As for `C[C@H](CO)N1C[C@H](C)[C@@H](CN(C)S(=O)(=O)c2ccccc2)Oc2ccc(NC(=O)CCN3CCOCC3)cc2C1=O`, the result was inactive.

Consider `CCc1cc(=O)oc2c(CNCc3ccccc3F)c(O)c(Cl)cc12`, for which the outcome was inactive.

For `CCc1cccc(C)c1NC(=O)c1cc(=O)[nH]c2ccc(S(=O)(=O)N3CCOCC3)cc12`, the outcome was inactive.

As for `Cc1ccc(S(=O)(=O)N2CCN(C(=O)COC(=O)c3ccc(Cl)c(S(N)(=O)=O)c3)CC2)c(C)c1`, the outcome was inactive.

On to `C[C@@H]1CN([C@@H](C)CO)C(=O)c2cc(-c3ccc(F)cc3)cnc2O[C@@H]1CN(C)CC1CCCCC1`, for which the outcome was inactive.

As to `C[C@@H]1CN([C@@H](C)CO)C(=O)c2cc(NC(=O)CCN3CCOCC3)ccc2O[C@@H]1CN(C)S(=O)(=O)c1ccccc1`, the result was inactive.

With `COc1ccc2c3c(n(C)c2c1)[C@@H](CO)N(C)CC31CN(C(=O)c2cccnc2)C1`, the result was inactive.

Take `O=C(O)[C@@H]1[C@@H](CO)[C@@H]2Cn3c(ccc(/C=C/c4ccccc4)c3=O)[C@@H]2N1Cc1ccc2c(c1)OCO2`: the result was inactive.

With `CCN1CCCC1CNS(=O)(=O)c1cccc(C(F)(F)F)c1` (stereo unspecified), the result was inactive.

Regarding `Cc1noc(C)c1S(=O)(=O)Nc1ccc2c(c1)C(=O)N([C@H](C)CO)C[C@@H](C)[C@@H](CN(C)CC1CCCCC1)OCCCC[C@@H](C)O2`, the outcome was inactive.

Take `C[C@H](CO)N1C[C@H](C)[C@H](CN(C)C)Oc2c(NC(=O)Nc3ccc(C(F)(F)F)cc3)cccc2C1=O`: the outcome was inactive.
